Data: PubChem BioAssay (NCATS)
Results filed as inconclusive are left out. A call without a number means that no potency is given here. Active and inactive are the calls of the source. Calls follow the shape of the dose curve; as a rule, active = well fitted inhibition curve with a large enough effect; inconclusive = small, poorly fitted or top-dose-only effect; inactive = flat fitted curve, though single readings scatter.

tested on: P94_40; experiment: qHTS profiling for inhibitors of Plasmodium falciparum proliferation (AID 504749); also: nearly all actives have a fitted effect of over 60% in size; settings: P. falciparum in erythrocytes, SYBR Green DNA, 72 h; series mostly up to 28.7 µM
In short: (§1)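 Each compound contacts P. falciparum-infected red blood cells for 72 h at 37 C; lysis buffer (Tris, EDTA, saponin, Triton X, SYBR Green I) is added and fluorescence measured next morning; values normalized to controls.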
Potency is read from the fitted curve at half-maximal effect.

Structure (SMILES)	Potency
CC(=O)Oc1ccc(C(=C2CCCCC2)c2ccc(OC(C)=O)cc2)cc1	inactive
C1CCc2nnnn2CC1	inactive
Cc1ccnc(NS(=O)(=O)c2ccc(N)cc2)n1	inactive
CC1(C)CCC(NC(=O)[C@@H](N)CCC(=O)O)CC1	inactive
Nc1cc(Cl)c(NC2=NCCN2)c(Cl)c1	inactive
NCCC(O)(P(=O)(O)O)P(=O)(O)O	inactive
C[C@@H]1CN(CCCn2c3ccccc3c3ccccc32)C[C@H](C)N1	8.91 µM (active)
CC1=C(C(=O)OC(C)C)C(c2cccc([N+](=O)[O-])c2)C(C(=O)OC2CN(C(c3ccccc3)c3ccccc3)C2)=C(N)N1 (configuration not stated)	8.91 µM (active)
NCCc1ccn[nH]1	inactive
O=C(O)c1cc2cc(Cc3cccnc3)ccc2o1	inactive
CCN1CCC[C@H]1CNC(=O)c1c(OC)ccc(Br)c1OC	inactive
Nc1ccc(C(=O)Nc2ccccc2N)cc1	inactive
N[C@H](CO)C(=O)O	inactive
CC(=O)OCC(=O)NCCCOc1cccc(CN2CCCCC2)c1	inactive
CC(C)COC(=O)OCN1C(=O)CN(CCN2CC(=O)N(COC(=O)OCC(C)C)C(=O)C2)CC1=O	inactive
O=C1CCC(c2ccc(-n3ccnc3)cc2)=NN1	inactive
N[C@@H](Cc1cnc[nH]1)C(=O)O	inactive
Nc1ccc(C(=O)O)cc1	inactive
CCCCC1=NC2(CCCC2)C(=O)N1Cc1ccc(-c2ccccc2-c2nn[nH]n2)cc1	inactive
CC(C)(C)CC(C)(C)c1ccc(O)c(Cc2ccc(Cl)cc2Cl)c1	1 µM (active)
C[C@@H]1C(=O)NC2=Nc3cccc(Cl)c3CN21	inactive
CCOC(=O)/C=C(C)/C=C/C=C(C)/C=C/c1c(C)cc(OC)c(C)c1C	8.91 µM (active)
C[N+]1(CCCCC[N+]2(C)CCCC2)CCCC1	inactive

tested on: PAD; experiment: as above; settings: P. falciparum in erythrocytes, SYBR Green DNA, 72 h; series mostly up to 28.7 µM
In short: as §1

Structure (SMILES)	Potency
CC(=O)Oc1ccc(C(=C2CCCCC2)c2ccc(OC(C)=O)cc2)cc1	inactive
C1CCc2nnnn2CC1	inactive
Cc1ccnc(NS(=O)(=O)c2ccc(N)cc2)n1	inactive
CC1(C)CCC(NC(=O)[C@@H](N)CCC(=O)O)CC1	inactive
Nc1cc(Cl)c(NC2=NCCN2)c(Cl)c1	inactive
NCCC(O)(P(=O)(O)O)P(=O)(O)O	inactive
C[C@@H]1CN(CCCn2c3ccccc3c3ccccc32)C[C@H](C)N1	1.78 µM (active)
CC1=C(C(=O)OC(C)C)C(c2cccc([N+](=O)[O-])c2)C(C(=O)OC2CN(C(c3ccccc3)c3ccccc3)C2)=C(N)N1 (configuration not stated)	10 µM (active)
NCCc1ccn[nH]1	inactive
O=C(O)c1cc2cc(Cc3cccnc3)ccc2o1	inactive
CCN1CCC[C@H]1CNC(=O)c1c(OC)ccc(Br)c1OC	inactive
Nc1ccc(C(=O)Nc2ccccc2N)cc1	inactive
N[C@H](CO)C(=O)O	inactive
CC(=O)OCC(=O)NCCCOc1cccc(CN2CCCCC2)c1	inactive
CC(C)COC(=O)OCN1C(=O)CN(CCN2CC(=O)N(COC(=O)OCC(C)C)C(=O)C2)CC1=O	inactive
O=C1CCC(c2ccc(-n3ccnc3)cc2)=NN1	inactive
N[C@@H](Cc1cnc[nH]1)C(=O)O	inactive
Nc1ccc(C(=O)O)cc1	inactive
CCCCC1=NC2(CCCC2)C(=O)N1Cc1ccc(-c2ccccc2-c2nn[nH]n2)cc1	inactive
CC(C)(C)CC(C)(C)c1ccc(O)c(Cc2ccc(Cl)cc2Cl)c1	1 µM (active)
C[C@@H]1C(=O)NC2=Nc3cccc(Cl)c3CN21	inactive
C[N+]1(CCCCC[N+]2(C)CCCC2)CCCC1	inactive

tested on: PC15; experiment: as above; settings: P. falciparum in erythrocytes, SYBR Green DNA, 72 h; series mostly up to 28.7 µM
In short: as §1

Structure (SMILES)	Potency
CC(=O)Oc1ccc(C(=C2CCCCC2)c2ccc(OC(C)=O)cc2)cc1	inactive
C1CCc2nnnn2CC1	inactive
Cc1ccnc(NS(=O)(=O)c2ccc(N)cc2)n1	inactive
CC1(C)CCC(NC(=O)[C@@H](N)CCC(=O)O)CC1	inactive
Nc1cc(Cl)c(NC2=NCCN2)c(Cl)c1	inactive
NCCC(O)(P(=O)(O)O)P(=O)(O)O	inactive
CC1=C(C(=O)OC(C)C)C(c2cccc([N+](=O)[O-])c2)C(C(=O)OC2CN(C(c3ccccc3)c3ccccc3)C2)=C(N)N1 (configuration not stated)	4.47 µM (active)
NCCc1ccn[nH]1	inactive
O=C(O)c1cc2cc(Cc3cccnc3)ccc2o1	inactive
CCN1CCC[C@H]1CNC(=O)c1c(OC)ccc(Br)c1OC	inactive
Nc1ccc(C(=O)Nc2ccccc2N)cc1	inactive
N[C@H](CO)C(=O)O	inactive
CC(=O)OCC(=O)NCCCOc1cccc(CN2CCCCC2)c1	inactive
CC(C)COC(=O)OCN1C(=O)CN(CCN2CC(=O)N(COC(=O)OCC(C)C)C(=O)C2)CC1=O	inactive
O=C1CCC(c2ccc(-n3ccnc3)cc2)=NN1	inactive
N[C@@H](Cc1cnc[nH]1)C(=O)O	inactive
Nc1ccc(C(=O)O)cc1	inactive
CCCCC1=NC2(CCCC2)C(=O)N1Cc1ccc(-c2ccccc2-c2nn[nH]n2)cc1	inactive
CC(C)(C)CC(C)(C)c1ccc(O)c(Cc2ccc(Cl)cc2Cl)c1	2.24 µM (active)
C[C@@H]1C(=O)NC2=Nc3cccc(Cl)c3CN21	inactive
CCOC(=O)/C=C(C)/C=C/C=C(C)/C=C/c1c(C)cc(OC)c(C)c1C	inactive
C[N+]1(CCCCC[N+]2(C)CCCC2)CCCC1	inactive
